Source: PubChem BioAssay
A selection: hits, their analogues and other compounds. The true share with any hit is near 2.3%.
ANO1 activ – activates or potentiates the mouse TMEM16A chloride channel; AID 623877; HEK293 TMEM16A/YFP-H148Q/I152L, iodide quench fluorescence; stronger effect = lower value; B-score at 10 µM; Q8BHY3; hit rate 0.3% among 340,000;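 active = fluorescence-ratio B-score plate-corrected deviation score at least 3 library SD below zero, with starting fluorescence score within 5 deviations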;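 note: channel opened by trigger with iodide after compound preincubation; score built on the fluorescence ratio of max minus min over baseline; more negative score means more quench and so TMEM16A activation or potentiation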
CHT block – human CHT choline transport inhibition; CHT-expressing cells, membrane potential dye, choline response; stronger effect = lower value; AID 488975; B-score at 10 µM; hit rate 0.86% among 310,000; Q9GZV3;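 active = B-score over 3 SD under the library average, and starting fluorescence ratio not unusually high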;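 note: choline stimulus applied at its EC90 after an EC20 pre-addition; B-score computed on integrated fluorescence ratio after choline addition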
Target sequence (Q9GZV3 whole entry, looked up): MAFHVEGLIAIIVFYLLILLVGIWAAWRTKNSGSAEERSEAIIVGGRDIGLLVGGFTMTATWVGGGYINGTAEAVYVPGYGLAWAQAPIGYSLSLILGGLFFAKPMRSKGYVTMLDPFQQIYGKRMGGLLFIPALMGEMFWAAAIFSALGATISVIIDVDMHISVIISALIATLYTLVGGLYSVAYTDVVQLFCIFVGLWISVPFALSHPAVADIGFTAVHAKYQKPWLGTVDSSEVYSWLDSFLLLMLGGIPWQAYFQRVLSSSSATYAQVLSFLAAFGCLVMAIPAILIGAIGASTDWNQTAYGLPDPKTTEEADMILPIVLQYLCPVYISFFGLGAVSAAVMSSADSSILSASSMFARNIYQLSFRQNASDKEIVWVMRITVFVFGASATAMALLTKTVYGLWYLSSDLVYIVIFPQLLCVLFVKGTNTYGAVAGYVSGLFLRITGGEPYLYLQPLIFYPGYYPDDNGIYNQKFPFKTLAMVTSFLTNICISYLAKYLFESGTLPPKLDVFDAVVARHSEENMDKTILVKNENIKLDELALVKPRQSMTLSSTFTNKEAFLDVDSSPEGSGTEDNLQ
TMEM16A inh – mouse TMEM16A channel inhibition, primary screen; Q8BHY3; HEK293 TMEM16A/YFP iodide influx fluorescence, ionomycin; hit rate 1.2% among 310,000; normalized B-score (activity score, 25-100; higher = stronger inhibition) at 10 µM;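 active = ratio plate-corrected score three or more library SD toward inhibition, starting fluorescence score within five deviations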;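 note: score derived from kinetic fluorescence span divided by baseline fluorescence per well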
CHT PAM – human CHT allosteric activation | Q9GZV3 | CHT-expressing cells, membrane potential dye, choline EC20; stronger effect = higher value; LV-AA mutant CHT in HEK293 cells | B-score at 10 µM | hit rate 0.49% among 310,000 | AID 488977;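 active = initial fluorescence not abnormally high and integrated response B-score, plate-corrected, over 3 SD above library mean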
CHT block conf – confirmation of human choline transporter CHT inhibitors; hit rate 70% among 2,400; CHT activity remaining % of control (stronger effect = lower value), % at 10 µM; shares compounds with CHT block; CHT-expressing cells, choline membrane potential dye; LV-to-AA substituted CHT, HEK293 cells;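 active = choline transporter activity left, mean of duplicates at 10 µM, below buffer-only control mean minus 3 SD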;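 note: depolarization triggered by choline at its EC90 following an EC20 pre-addition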
HEK293 MPD ctr – activity in parental HEK293 cells lacking CHT. membrane potential ratio readout (active if shifted either direction beyond buffer ±3SD; no single direction) at 10 µM. shares compounds with CHT block. hit rate 4% among 2,400. membrane potential dye, choline response; active = decrease or increase beyond buffer ±3SD;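 note: parental cells lack the transporter so any hit is non-specific; ratio is peak minus trough fluorescence over baseline after EC90 choline challenge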
Large screens that a line does not name were inactive (follow-up assays come after a bar, where shown).

Cc1cc(OC(C)C(=O)NCc2cccnc2)c2c(C)cc(=O)oc2c1 (configuration not stated)	none
CCN(CC)CCCNc1ccc2ncn3c4ccc(O)cc4c(=O)c1c23	none (no result: CHT block, TMEM16A inh, CHT PAM)
CCC(=O)Nc1cccc(-c2nc3ncccc3o2)c1C	none
O=C(CN1C(=O)NC2(CCCc3ccccc32)C1=O)N1CCc2ccccc2C1 (configuration not stated)	CHT block -6.1 | CHT block conf 34% | HEK293 MPD ctr inactive
COc1ccc(C(=O)OCC(=O)NCC2CCCCC2)c(OC)c1	none (no result: CHT block, TMEM16A inh, CHT PAM)
Cn1[nH]cc(C=NC(N)=O)c1=O	none (no result: CHT block, TMEM16A inh, CHT PAM)
O=C(COc1ccc(F)cc1)Nc1c(C(=O)N2CCC(N3CCCCC3)CC2)oc2ccccc12	CHT block -11.9 | CHT block conf 28.8% | HEK293 MPD ctr inactive
CC(C)n1cc([C@@H]2C[C@H]3CN(Cc4cccc(Cl)c4)C(=O)[C@]34CCCN24)cn1	CHT block -5.29 | CHT block conf inactive | HEK293 MPD ctr inactive
O=C(NC1CCCCC1)C(c1ccncc1)N(C(=O)Cc1cccs1)c1ccccc1 (configuration not stated)	none
CCOC(=O)C(=Cc1c[nH]c2ccc(S(=O)(=O)N(C)C)cc12)C(=O)OCC	CHT block -6.4 | CHT block conf 33% | HEK293 MPD ctr inactive
CCN(CC)S(=O)(=O)c1cccc(-c2nnc(SCCCC(=O)c3ccccc3)o2)c1	none
O=C(CC(c1ccccc1)c1ccccc1)Nc1ccncc1	CHT block -5.89 | CHT block conf 56.2% | HEK293 MPD ctr inactive
O=[N+]([O-])c1cccc(CSc2nnc3ccccn23)c1	none | CHT block conf 67.3% | HEK293 MPD ctr inactive
CC(Oc1ccccc1Cl)C(=O)Nc1ccc(S(=O)(=O)Nc2nccs2)cc1 (configuration not stated)	CHT block -7.7 | CHT block conf 65% | HEK293 MPD ctr inactive
COc1cc(CCC(=O)OCC(=O)NCc2ccc(Cl)cc2)cc(OC)c1OC	CHT block -6.53 | CHT block conf 66.1% | HEK293 MPD ctr inactive
Cc1cc(C)c(NC(=O)COc2cccnc2[N+](=O)[O-])c(C)c1	none (no result: CHT block, TMEM16A inh, CHT PAM)
Cc1occc1C(=O)Nc1nnc(C(F)(F)F)s1	none
Cc1ccc(-c2csc3ncn(CC#N)c(=O)c23)cc1	CHT block -5.6 | CHT block conf 50% | HEK293 MPD ctr inactive
Cc1ccc(C(=O)O)cc1N=Cc1cc(Br)cc(Br)c1O	CHT block -6.17 | CHT block conf 58.9% | HEK293 MPD ctr inactive
Cc1noc(NS(=O)(=O)c2ccc(NC(=O)c3oc4ccc(Cl)cc4c3C)cc2)c1C	CHT block -5.59 | CHT block conf 59.4% | HEK293 MPD ctr inactive
Cc1ccc(N(CC(=O)N2CCN(c3ccc(F)cc3)CC2)S(=O)(=O)c2c(C)noc2C)cc1	none
CCc1ccc(CCC(=O)Nc2ccc(C(C)=O)cc2)o1	none
CC(C)(C)NC(=O)NC(=O)CN1CCN(c2ccccc2)CC1	none
CCOC(=O)N1C(=O)NC(=O)C1c1ccc(Cl)cc1 (configuration not stated)	none (no result: CHT block, TMEM16A inh, CHT PAM)
COc1ccc(/C=C(\C#N)c2nc3ccccc3[nH]2)cc1O	none (no result: CHT block, TMEM16A inh, CHT PAM)
Cn1ccnc1SCC(=O)N1CCN(S(=O)(=O)c2ccccc2)CC1	CHT block -5 | CHT block conf inactive | HEK293 MPD ctr inactive
Cc1ccc(-c2nnc(OCC3CCCO3)c3ccccc23)cc1 (configuration not stated)	CHT block -5.49 | CHT block conf 45.4% | HEK293 MPD ctr inactive
O=C(Nc1ccnn1C1CCN(Cc2ccn[nH]2)CC1)c1ccccc1	none
COc1ccc(/C=C2\N=C(c3ccccc3)N(c3ccc(C(=O)O)cc3)C2=O)cc1OC	CHT block -6.91 | CHT block conf 46.8% | HEK293 MPD ctr inactive
Cc1ccccc1CNc1ccc(C(CC(N)=O)NC(=O)c2ccccc2)cc1[N+](=O)[O-] (configuration not stated)	CHT block -5.39 | CHT block conf inactive | HEK293 MPD ctr inactive
Cc1cccc(S(=O)(=O)N2CCN(Cc3ccc4c(c3)OCO4)CC2)c1	none
Oc1ccccc1N=N/C(=N/Nc1ccccc1O)c1ccccc1	none
